Broadly, the AC50 is the midpoint of the concentration-response curve, whichever way the signal moves.

Results filed as inconclusive are left out. The source made the active and inactive calls. Rule for the calls, unless noted: active = hit-call score of the fitted dose curve at least 0.9, where 1 is the maximum; inactive = score below 0.9.

The values that follow come from PubChem BioAssay (EPA / NIEHS).

Test [1] is described as follows: CCTE_Shafer_MEA_dev_per_network_spike_spike_number_mean: CCTE's Neural Network Formation Assay for Mean Number of Spikes in a Network Spike, Shafer Lab (AID 2284053).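 For AC50: fitted as decrease in spikes per network spike relative to DMSO.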 In short, it runs like this: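 Continuous twelve-day exposure of developing rat cortical networks grown over 16 microelectrodes per well; spontaneous firing is captured at four time points, and the per-network-spike spike number is integrated over development by trapezoidal AUC.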

Test [2] is described as follows: CCTE_Shafer_MEA_dev_per_network_spike_spike_percent: CCTE's Neural Network Formation Assay for Percent of Spikes in a Network Spike, Shafer Lab (AID 2284054). The method in brief: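 Rat primary cortical cultures, 1.5 x 10^5 cells/well on MEA. Continuous compound exposure d0–12, medium/compound renewed DIV 5, 9. Network-spike spike % (0.05 s peak window), AUC over 4 recordings, DMSO baseline.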

The nature of test [3]: CCTE_Shafer_MEA_dev_AB: CCTE's Alamar Blue Assay for Cytotoxicity in the Neural Network Formation Assay, Shafer Lab (AID 2284083; active = hit-call score of the fitted dose curve at least 0.9, where 1 is the maximum;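 note: twelve days of exposure from plating with re-dosing on DIV 5 and 9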). The method in brief: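 Fluorescent resazurin reduction serves as the viability read-out, with DMSO as negative control and baseline. Cells were primary rat cortical neurons grown on MEA plates and dosed from day 0 to day 12, treatment renewed on DIV 5 and 9.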
For orientation: Resazurin is reduced to fluorescent resorufin, in cell work by metabolically active cells.

Test [4] in a line: CCTE_Shafer_MEA_dev_mutual_information_norm: CCTE's Neural Network Formation Assay for Mutual Information Normalization, Shafer Lab (AID 2284091).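 For AC50: mutual information between electrodes summarised as area under curve across four recording days; potency is for a decrease in mutual information relative to DMSO.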 In short, it runs like this:
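Developing rat cortical networks on 16-electrode MEA wells are treated throughout formation (DIV 0–12). Shared electrode information is recorded four times, converted to area-under-curve, and fitted for decreases against DMSO vehicle.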

Test [5] is described as follows: CCTE_Shafer_MEA_dev_correlation_coefficient_mean: CCTE's Neural Network Formation Assay for Mean Correlation Coefficient, Shafer Lab (AID 2284093).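 For AC50: well mean pairwise spike train correlation integrated as AUC over recording days 5 to 12; potency fitted for loss of correlation relative to DMSO vehicle wells.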 In short, it runs like this:
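Read-out: well-mean correlation coefficient of spike trains between electrode pairs, collapsed over four recording days as trapezoidal area-under-the-curve. Developing rat cortical neuron networks grown on MEAs received test chemical continuously from plating.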

Test [6] can be described thus: CCTE_Shafer_MEA_dev_LDH: CCTE's Lactate Dehydrogenase Assay for Cytotoxicity in the Neural Network Formation Assay, Shafer Lab (AID 2284068; active = hit-call score of the fitted dose curve at least 0.9, where 1 is the maximum;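 note: exposure for twelve days from plating with re-dosing on DIV 5 and 9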). The method in brief: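 Cytotoxicity companion to network-formation recordings: rat cortical neurons received compound over 12 days of development, re-dosed at DIV 5 and 9 feeds. Viability was inferred from LDH enzyme activity relative to DMSO.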

The nature of test [7]: IUF_NPC1b_proliferation_BrdU_72hr: Leibniz Research Institute for Environmental Medicine (IUF) 72-hour Neural Progenitor Cell Bromodeoxyuridine (BrdU) Proliferation Assay (NPC1b) (AID 2284207). In short, it runs like this: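 Proliferation of primary human neural progenitor cells: 72 h compound treatment at 37C, 5% CO2, pH 7.2-7.6, in EGF/FGF-containing medium. Readout is BrdU uptake (last 16 h) by chemiluminescent ELISA, normalised to DMSO.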

Test [8] in a line: IUF_NPC1a_proliferation_area_72hr: Leibniz Research Institute for Environmental Medicine (IUF) 72-hour Neural Progenitor Cell Proliferation Area Assay (NPC1a) (AID 2284208). The method in brief: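 Measured in 3D suspension: each well held one primary hNPC sphere grown with EGF and FGF at pH 7.2-7.6. Compound stayed on for 72 h, then area was imaged; spheres lacking growth factors defined reduced proliferation.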

Test [9] is described as follows: IUF_NPC1_viability_72hr: Viability Assessment at 72 hours in the Leibniz Research Institute for Environmental Medicine (IUF) Neural Progenitor Cell Proliferation Assay (NPC1) (AID 2284209). The method in brief:
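Human fetal-cortex neural progenitor spheres (0.25–0.35 mm, one per well) grown in EGF/FGF proliferation medium at 37C, pH 7.2-7.6, exposed 72 h without renewal; viability read as alamar blue resazurin-to-resorufin fluorescence relative to DMSO.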

Test [10] is described as follows: CCTE_Shafer_MEA_acute_LDH: CCTE's Lactate Dehydrogenase Assay for Cytotoxicity in the Neural Acute Assay, Shafer Lab (AID 2284086; active = hit-call score of the fitted dose curve at least 0.9, where 1 is the maximum;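 note: active means LDH release rises above DMSO vehicle level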). The method in brief: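 Primary rat cortical neurons on 48-well MEA plates, treated on day 13 or 15 post-plating. After the 40-min recording with compound, medium LDH release was read by absorbance at 490 nm. Gain of signal was fitted against DMSO negative control.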

Test [11] in a line: CCTE_Mundy_HCI_Cortical_Synap_Neur_Matur_NeuriteSpotCountPerNeuriteLength: CCTE's Synaptogenesis and Neurite Maturation Assay in rat cortical cells for Neurite Spot Count per Neurite Length, Mundy Lab (AID 2284210). In short, it runs like this:
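Primary rat cortical neurons, compound exposure DIV 7–12, 288.33 h endpoint. Hoechst, anti-MAP2 and anti-synaptophysin labelling; neurite-associated puncta per neurite length scored by automated imaging relative to DMSO controls.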

Test [12] can be described thus: CCTE_Mundy_HCI_Cortical_Synap_Neur_Matur_BPCount: CCTE's Synaptogenesis and Neurite Maturation Assay in rat cortical cells for Branch Point Count, Mundy Lab (AID 2284211). In short, it runs like this:
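Branch point number is quantified by automated imaging of fluorescently labelled neurites and synapses in rat primary cortical neurons exposed from DIV 7 to DIV 12. Activity is analysed relative to DMSO negative control.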

A short description of test [13]: CCTE_Mundy_HCI_Cortical_NOG_NeuriteCount: CCTE's Neurite Outgrowth Assay in rat cortical cells for Neurite Count, Mundy Lab (AID 2284212).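 Note: cells fixed about two days after chemical exposure began.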 The method in brief: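 Neurite number per cell from high-content imaging of betaIII-tubulin immunostaining, with Hoechst nuclear counterstain.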
Test [14] in a line: CCTE_Mundy_HCI_Cortical_NOG_NeuriteLength: CCTE's Neurite Outgrowth Assay in rat cortical cells for Neurite Length, Mundy Lab (AID 2284213). The method in brief: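 Neurite length was read by high-content imaging of βIII-tubulin-labelled neurites in rat primary cortical cultures. Activity was fitted relative to DMSO.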
Test [15] is described as follows: CCTE_Mundy_HCI_Cortical_Synap_Neur_Matur_NeuriteLength: CCTE's Synaptogenesis and Neurite Maturation Assay in rat cortical cells for Neurite Length, Mundy Lab (AID 2284214). In short, it runs like this:
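Rat primary cortical cells were plated, treated with AraC at DIV 5 to arrest glial growth, then chemical-dosed with media change at DIV 7 through DIV 12. Fixed cells stained for MAP2, synaptophysin and Hoechst; neurite length quantified by high-content imaging.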

Test [16] in a line: CCTE_Shafer_MEA_acute_AB: CCTE's Alamar Blue Assay for Cytotoxicity in the Neural Acute Assay, Shafer Lab (AID 2284069; active = hit-call score of the fitted dose curve at least 0.9, where 1 is the maximum;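 note: active compounds lower the viability signal compared with DMSO wells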). In short, it runs like this: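 Metabolic activity in chemically exposed rat cortical neurons (MEA cultures, day 13/15 post-plating) measured via CellTiter Blue resazurin reduction, 544/590 nm fluorescence; fitted relative to DMSO, with signal loss indicating reduced viability.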

Test [17] can be described thus: UKN5_HCS_SBAD2_cell_viability: Viability Assessment in the University of Konstanz (UKN) Leist Lab Neurite Outgrowth Assay in human iPSC-derived immature Dorsal Root Ganglia Neurons (UKN5) (AID 2284056). The method in brief:
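iPSC-derived immature peripheral neurons (SBAD2) seeded on Matrigel with CHIR99021, SU5402 and DAPT, dosed 1 h later for 24 h. Viability from Hoechst H-33342 and calcein-AM live staining, high-content imaging; bidirectional fit versus DMSO.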

The nature of test [18]: UKN5_HCS_SBAD2_neurite_outgrowth: University of Konstanz (UKN) Leist Lab Neurite Outgrowth Assay in human iPSC-derived immature Dorsal Root Ganglia Neurons (UKN5) (AID 2284070). As to conditions: actives raise or lower the signal. The method in brief:
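Human iPSC-derived immature DRG neurons (SBAD2) on Matrigel with CHIR99021 (1.5 uM), SU5402 (5 uM), DAPT (5 uM); compounds added 1 h post-seeding for 24 h. Calcein-AM neurite area imaged; bidirectional fit vs DMSO.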

Test [19] concerns DIO3 (gene 1735). Briefly: CCTE_GLTED_hDIO3: CCTE's human Deiodinase 3 (DIO3) Inhibition Assay, Great Lakes Toxicology and Ecology Division (GLTED) Lab (AID 2284055; active = hit-call score of the fitted dose curve at least 0.9, where 1 is the maximum;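 for AC50: potency is for inhibition seen as loss of released iodide signal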). In short, it runs like this: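 Cell-free assay with human DIO3 enzyme produced by adenovirus expression; enzyme incubated with test chemical for 3 hours. Liberated iodide then measured by Sandell-Kolthoff absorbance; loss of signal versus DMSO baseline indicates inhibition, run in triplicate.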

Turning to `CC(O)C(F)(F)C(F)(F)F` (stereo not drawn), the result in test [1], in test [2], in test [3], in test [4] and in test [5] was inactive.

Regarding `O=S(=O)(c1ccc(O)cc1)c1ccc(O)cc1`, the call in test [1], in test [2], in test [6], in test [3], in test [4] and in [5] was inactive.

`c1ccc(OP(Oc2ccccc2)Oc2ccccc2)cc1`: the compound was classed as inactive in [1], in [2], in test [6], in test [4] and in test [5].

For `O=P(Oc1ccccc1)(Oc1ccccc1)Oc1ccccc1`, the result in test [1], in test [2], in [6], in test [3], in test [4] and in test [5] was inactive. Besides, the compound was called inactive in [7], in test [8] and in [9].

Take `CCCCC(CC)COP(=O)(Oc1ccccc1)Oc1ccccc1` (stereo not drawn): the outcome in test [1], in [2], in test [3], in test [10], in test [4] and in test [5] was inactive. In addition, the outcome in test [8], in test [9], in [11], in [12], in [13] and in test [14] was inactive. The compound was called inactive in [15]. For the same compound, the AC50 in [6] is 6.12 µM (active); in [7], 542 nM (active).

Take `CCOc1ccc(C(C)(C)COCc2cccc(Oc3ccccc3)c2)cc1`: the AC50 in test [1] is 10 µM (active); in test [2] it was 10 µM (active); in [6] it was 15.2 µM (active); in [3], 1.98 µM (active); in [4], 3.09 µM (active); in [5], 10 µM (active). The AC50 in test [7] is 1920 nM (active); in test [11], 23.7 µM (active); in [12], 26.8 µM (active); in test [13], 21.9 µM (active); in test [15], 3.81 µM (active). Moreover, the compound was called inactive in [8], in [9] and in test [14].

Regarding `CCC1(c2ccccc2)C(=O)N=C(O)NC1=O` (stereo not drawn), the result in test [1], in test [2], in test [6], in [16], in test [3] and in test [4] was inactive. The compound was called inactive in [5], in test [11], in [12], in test [13], in test [14] and in [15].

For `OCC(F)(F)OC(F)(F)C(F)(F)OC(F)(F)C(F)(F)OC(F)(F)F`, the compound was classed as inactive in [1], in test [2], in test [6], in test [3], in [4] and in test [5].

Turning to `c1cc2c3c(cccc3c1)CC2`, the call in test [1], in test [2], in test [3], in test [4] and in test [5] was inactive.

As to `COCCOCCO`, the result in test [16] and in test [10] was inactive.

Consider `CCOP(=S)(Oc1ccc([N+](=O)[O-])cc1)c1ccccc1` (stereo not drawn), for which the compound was called inactive in test [16] and in test [10].

Take `CCCCOCCOP(=O)(OCCOCCCC)OCCOCCCC`: the call in [7], in test [8] and in test [9] was inactive.

Regarding `ClC(Cl)(Cl)c1ccccc1`, the call in test [16] and in test [10] was inactive.

Regarding `O=C(O)C=CC(F)(C(F)(F)F)C(F)(F)F`, the compound was classed as inactive in test [1], in test [2], in test [4] and in test [5].

On to `O=S1(=O)OCC2C(CO1)C1(Cl)C(Cl)=C(Cl)C2(Cl)C1(Cl)Cl` (stereo not drawn), for which the result in test [17], in test [18], in test [7], in test [8] and in test [9] was inactive.

Take `O=c1ssc(Cl)c1Cl`: in test [19], the AC50 is 3.57 µM (active).

For the compound `CCNc1nc(Cl)nc(NC(C)(C)C)n1`, in [19], the AC50 was 11.4 µM (active).

On to `COP(=O)(CCC(=O)NCO)OC`, for which the compound was called inactive in [10].

For the compound `COC(=O)C(F)(F)C(F)(F)OC(F)(C(F)(F)F)C(F)(F)OC(F)=C(F)F` (stereo not drawn), the concentration at half-maximal activity (AC50) in test [19] was 3.1 µM (active).

`O=C(O)C(F)(F)OC(F)(F)C(F)(F)OC(F)(F)C(=O)O`: the compound was classed as inactive in test [1], in test [2], in test [4] and in [5].

As to `c1ccc2c(c1)Nc1ccccc1S2`, in test [16], the outcome was inactive.

Consider `CC1(C)CN=C(NN=C(/C=C/c2ccc(C(F)(F)F)cc2)/C=C/c2ccc(C(F)(F)F)cc2)NC1`, for which the compound was classed as inactive in test [19].

For `CCCCCCCc1ccc(O)cc1`, the AC50 in test [19] is 81.2 µM (active).

On to `CC(Cl)(Cl)C(=O)O`, for which the result in [16] and in test [10] was inactive.

Consider `[N-]=[N+]=[N-]`, for which the outcome in test [16] and in test [10] was inactive.

As to `O=S(=O)(F)C(F)(F)C(F)(F)C(F)(F)C(F)(F)C(F)(F)C(F)(F)C(F)(F)C(F)(F)F`, in test [19], the AC50 was 28.4 µM (active).

Consider `CCC(C)(C)c1ccc(O)cc1`, for which, in test [16], the compound was classed as inactive.

With `Nc1ccc2ccccc2c1`, the result in [10] was inactive.

Consider `Cc1ccc(N)cc1N`, for which the compound was classed as inactive in [10].

In the case of `O=C(O)C(F)(F)OC(F)(F)C(F)(F)OC(F)(F)F`, the outcome in [1], in test [2] and in test [4] was inactive. Besides, the concentration at half-maximal activity (AC50) in test [5] was 3.78 µM (active).
